Experimental data as given in PubChem BioAssay (NCI).
About 83,000 compounds went through this panel and 20% of them were active in at least one assay; those are over-represented in the sample as a whole.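 The test compound was applied at a single concentration to cells in 96-well plates for 48 hours, and percent growth was recorded.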 A number with no mark means an inactive call. Calls of active or inactive are those of the source. The calls were made as follows: active = growth percent below 10; inactive = the rest.

These compounds were tested on SNB-75 CNS (assay: NCI-60 one-dose screen, 48 h (100 = growth as untreated, 0 = no growth, -100 = all killed)). Details: 10 µM unless noted.
For `C=C1C(=O)O[C@H]2[C@H]1CC/C(COC(=O)c1cn(C)c3ccccc13)=C\CC[C@@]1(C)O[C@@H]21`, the growth was 59%.
With `CCOCCc1c(O)nc(SC)[nH]c1=O` the growth was 78.7%.
Compound `COc1ccccc1N1CCN(CCCOc2ccc(C(=O)/C=C3/C(=O)Nc4ccccc43)cc2)CC1` has a growth of 85.1%.
For `O=C(CCl)N1CCCc2ccccc21`, the growth was 72.6%.
For `C#C[C@@]1(O)[C@@H](CO)O[C@@H](n2cc(Br)c3c(N)ncnc32)[C@@H]1O`, the growth was -36.2% (active).
Work on `COc1ccc(C(=O)c2cc(F)c(F)c(OC)c2F)cc1OC(=O)CCl` yielded a growth of 42.9%.
`Cc1ccccc1NC(=O)c1sc2nc(C)c(C(C)O)cc2c1N` (stereo not drawn) gave a growth of 53.9%.
In the case of `OCCNc1nc(NCCO)nc(Nc2ccc(C3=NN(c4cc(Cl)cc(Cl)c4)C(c4ccc(Cl)cc4)C3)cc2)n1` (stereo not drawn), the growth is reported as -6.43% (active).
`COc1ccc(NC(=O)c2sc3nc(C)c(C(C)=O)cc3c2N)cc1` gave a growth of 88.3%.
Compound `Cc1ccc(-c2nc(C#N)c(S(=O)(=O)N(C)CCO)o2)cc1` has a growth of 101%.
Compound `O=C(CSC(=S)N1CCCCC1)Nc1ccccc1` has a growth of 93.1%.
`COc1cc2c(cc1OC)C(Sc1ccc(Cl)cc1)c1c(nc(N)c(C#N)c1N)O2` (stereo not drawn) was tested, and the growth was -17.4% (active).
`COC(=O)c1cncc(C(=O)Nc2ccc(-n3cnc4ccccc43)cc2)c1` was tested, and the growth was 117%.
With `O=C(/C(=C/c1ccc([N+](=O)[O-])cc1)SCc1ccc(Cl)cc1)c1ccc(F)cc1` the growth was 82.3%.
Work on `CCOC(=O)c1c(-c2ccc(O)cc2)c(C#N)c2c(C#N)c(N)nn2c1N` yielded a growth of 65.7%.
With `COc1cc(C2=NN(C(C)=O)C(c3cccc(Nc4ccnc5cc(C(F)(F)F)ccc45)c3)C2)cc(OC)c1OC` (stereo not drawn) the growth was 76.1%.
Compound `CC(=O)OC[C@]12CC[C@@H](c3cn(Cc4ccc(Cn5cc([C@@H]6CC[C@]7(COC(C)=O)CC[C@]8(C)[C@H](CC[C@@H]9[C@@]%10(C)CC[C@H](OC(C)=O)C(C)(C)[C@@H]%10CC[C@]98C)[C@@H]67)nn5)cc4)nn3)[C@@H]1[C@H]1CC[C@@H]3[C@@]4(C)CC[C@H](OC(C)=O)C(C)(C)[C@@H]4CC[C@@]3(C)[C@]1(C)CC2` has a growth of 105%.
`COc1ccc(/C=C/C(=O)Nc2ncnc3nc[nH]c23)cc1` showed a growth of 82%.
With `COC(=O)c1ccc2c(c1)NC(=O)[C@@H]1CCCN21` the growth was 83.1%.
`COc1cc(NC(=O)COc2cc(C)nc3ccc(OC)cc23)cc(OC)c1` showed a growth of 77.3%.
`CCOC(=O)c1ccc(Nc2ncnc3ccc(NC(=O)c4ccccc4)cc23)cc1` gave a growth of 77.9%.
For `CCN(CC)CC#CCOC(=O)[C@]1(C)CCC[C@]2(C)[C@H]3C[C@H]4C(C(C)C)=C[C@]3(CC[C@H]21)[C@@H]1C(=O)CCC(=O)[C@@H]14`, the growth was 55.4%.
`N#Cc1c(-c2ccc(F)cc2)nc(N/N=C/c2c[nH]c3ccccc23)nc1N1CCOCC1` gave a growth of 62.5%.
With `CN1CCN(CC#CCOC(=O)CNC(=O)[C@]23CCC(C)(C)C[C@H]2C2=CC[C@@H]4[C@@]5(C)CC[C@H](O)C(C)(C)[C@@H]5CC[C@@]4(C)[C@]2(C)CC3)CC1` the growth was 80.9%.
`Nc1c(C(=O)Nc2cccc3ccccc23)sc2nc3c(cc12)COCC3` gave a growth of 30.9%.
Work on `C#CCOC(=O)[C@]1(C)CCC[C@]2(C)[C@H]3C[C@H]4C(C(C)C)=C[C@]3(CC[C@H]21)[C@@H]1C(=O)CCC(=O)[C@@H]14` yielded a growth of 90.3%.
Work on `COC(=O)c1nc(-c2ccccc2)oc1S(=O)(=O)n1nc(-c2ccccc2)cc1N` yielded a growth of 93.4%.
`Cn1c2ccccc2c2c(OC(=O)c3ccccc3)c3c(nc21)-c1ccccc1C3` gave a growth of 90.8%.
For `COc1ccc(-c2cc(-c3nnc(SCC(=O)Nc4ccc(/C(C)=N\O)cc4)o3)c3ccccc3n2)cc1`, the growth was 98.3%.
`COc1ccc(C2CC(c3ccc(OC)cc3O)=NN2c2ccc(S(N)(=O)=O)cc2)cc1` (stereo not drawn) showed a growth of 58.2%.
Compound `CC(=O)c1ccc(NC(=O)CSc2nnc(-c3cc(-c4ccc(Cl)cc4)nc4ccccc34)o2)cc1` has a growth of 82.7%.
`CCOC(=O)c1c(C)nc2c(c1N)/C(=C/c1cccs1)C(=O)N2Cc1ccccc1` was tested, and the growth was 72.6%.
With `CN(C)[C@@H]1C(=O)C(C(N)=O)=C(O)[C@@]2(O)C(=O)C3=C(O)c4c(O)cc(CN5CCc6ccccc6C5)c(Cl)c4C[C@H]3C[C@@H]12` the growth was -79.1% (active).
